This is one part of a sample in which hits are shown more often than they occur.
a7 integrin act: qHTS for Activators of Integrin-Mediated Alleviation for Muscular Dystrophy; alpha7betagal myoblasts, beta-gal FDG fluorescence, 48 h; Potency, µM (top dose mostly 38.3 µM), inactives show at the top dose activation, actives largely listed as activators; 350,000 tested, 0.064% active; AID 624291, 2012;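 further: potency means the concentration at half of the fitted maximal effect; 100% = response of the positive control SU9516; nearly all actives have a fitted effect of over 60% in size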
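Alpha7betagal+/- myoblasts (passage 13) were plated 16-24 hr, then exposed to compounds (1:260 dilution of DMSO stock) for 48 hours at 37C. After MPER lysis, β-galactosidase reporter activity was read as FDG fluorescence (ex 480/em 540) after 30 minutes.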
RORgamma inh: qHTS for inhibitors of ROR gamma transcriptional activity; 310,000 tested, 5.4% active; Drosophila S2 Gal4-RORgamma UAS-luciferase reporter, 20 h; Potency, µM (top dose mostly 53.6 µM), inactives show at the top dose activity change, negative = inhibition, usual class: inhibitors; further: potency means the concentration at half of the fitted maximal effect; on the % scale 0 is the no-effect control and ±100 the full control effect; nearly all actives have a fitted effect of over 60% in size
Target sequence (P51450 whole entry, looked up, the tested form may be a part): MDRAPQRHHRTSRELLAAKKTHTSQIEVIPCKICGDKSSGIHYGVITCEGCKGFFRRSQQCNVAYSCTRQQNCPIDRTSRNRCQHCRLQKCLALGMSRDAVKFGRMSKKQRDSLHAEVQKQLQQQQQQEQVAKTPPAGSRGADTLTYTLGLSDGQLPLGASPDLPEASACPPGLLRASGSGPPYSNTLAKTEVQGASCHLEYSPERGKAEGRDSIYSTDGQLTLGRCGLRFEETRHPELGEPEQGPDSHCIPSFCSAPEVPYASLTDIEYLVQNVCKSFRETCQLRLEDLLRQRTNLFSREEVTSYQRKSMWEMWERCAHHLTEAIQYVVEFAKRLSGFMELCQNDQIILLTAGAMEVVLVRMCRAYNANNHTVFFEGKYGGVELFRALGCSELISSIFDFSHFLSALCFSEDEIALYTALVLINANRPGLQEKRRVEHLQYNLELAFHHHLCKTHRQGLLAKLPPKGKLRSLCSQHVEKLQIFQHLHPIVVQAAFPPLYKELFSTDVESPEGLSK
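Schneider cells (Drosophila), stable Gal4 DBD–ROR gamma + UAS-luc; 1 hr cmpd preincubation; Cu2+ induction 700 uM final; 20 hr ambient; luminescence.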
Giardia killer: Small Molecules that selectively kill Giardia lamblia: qHTS; Giardia lamblia trophozoite viability; activity change, % at 7.66 µM, hits read low; 340,000 tested, 0.15% active; AID 540267, 2011; in the data active means activity change below about -80%; inconclusive means between about -30% and that limit;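 further: parasites exposed to compound for two days anaerobically before the ATP read; on the % scale 0 is the no-effect control and ±100 the full control effect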
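Compounds were tested on trophozoites seeded at 100 cells/well and held 48 hrs at 37 deg C anaerobically. An ATP-based luminescent kit measured the remaining live cells.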
VP16 counter: VP16 counterscreen qHTS for inhibitors of ROR gamma transcriptional activity; 310,000 tested, 3.5% active; Drosophila S2 Gal4-VP16 UAS-luciferase, luminescence, 20 h; Potency, µM (titrated, usually from 53.6 µM), without a hit: at the top dose activity, negative = inhibition, hits mostly inhibitors;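 further: Gal4-VP16 expression switched on by copper sulfate through the metallothionein promoter; potency means the concentration at half of the fitted maximal effect; on the % scale 0 is the no-effect control and ±100 the full control effect; nearly all actives have a fitted effect of over 50% in size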
ERG-DNA inh: qHTS for Small Molecule Inhibitors of the ERG Ets/DNA interaction | Potency, µM (series often up to 76.9 µM), inactives show at the top dose FP activity, negative = inhibition, most hits filed as inhibitors | 370,000 tested, 0.028% active | Transcriptional regulator ERG (Homo sapiens), P11308 | AID 624246, 2012 | fluorescence polarization, His-ERG Ets domain / labelled DNA; active means well fitted inhibition curve with a large enough effect in the polarisation, with a control signal flat; inconclusive means small, poorly fitted or top-dose-only effect, or effect the other way, or a change in a side signal; inactive means no such curve, though single readings can be large or run the other way; the % refers to the polarisation;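 further: polarization taken with two DNA probes labelled with fluorescein and Texas red; potency means the concentration at half of the fitted maximal effect; % of control where 0% means no effect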
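His-tagged ERG Ets domain (1 uM in the protein solution; 300mM KCl, 50mM Tris-HCl, 1mM EDTA, 1mM DTT, pH 7.5) received compound, then a probe mix of 5 nM fluorescein-DNA and 100nM Texas-615-DNA. Fluorescence polarization was read for both dyes.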
Active calls of the source: *; ? = inconclusive; nt = not tested or not shown; ! = a repeat was not active; [ ] = another dose, or the depositor's remark. Unless noted, the call rests on the fitted dose curve; in most records, active means well fitted curve in the direction sought with a large enough effect; inconclusive means small, poorly fitted or top-dose-only effect, or another doubt; inactive means no such curve, though single readings can be large; an effect the other way counts as inactive or inconclusive.

SMILES	a7 integrin act	RORgamma inh	Giardia killer	VP16 counter	ERG-DNA inh
O=C1C(Cl)=C(Cl)C(=O)C(Cl)=C1Cl	nt	4.5µM*	nt	?	nt
COc1ccc2[nH]c(C)c(CCNCc3cc(OC)c(OC)c(OC)c3)c2c1	33%	?	-16	18µM*	-21%
CCN1C[C@]2(C)CC[C@H](OC)[C@@]34[C@H]1C1(OCO[C@@]15C[C@H](OC)C1C[C@]3(O)C5[C@H]1OC)[C@@H](O)[C@H]24	nt	7%	nt	-5%	nt
O=C(CCN1CCCCC1)Nc1ccc(Br)cc1C(=O)c1ccccc1	-54%	8%	1	-1%	1%
CC[C@@H]1[C@@H]2C[C@H]3[C@H]4N(C)c5ccccc5[C@@]45C[C@@H]([C@@H]2[C@@H]5O)N3[C@H]1O	nt	-10%[2.98 µM]	nt	-16%[17 µM]	nt
S=C=Nc1ccccn1	-5%	5µM*	-1	?	-2%
O=C1NC(=O)N(c2ccccc2)C(=O)/C1=C\C=C\c1ccccc1	-78%	?	-6	10µM*	2%
CC(C)[C@H](CO)Nc1nc(Nc2cccc(Cl)c2)c2ncn(C(C)C)c2n1	nt	14µM*	nt	0%	nt
CCOC(=O)CC(SP(=O)(OC)OC)C(=O)OCC (configuration not stated)	nt	0%	nt	-14%	nt
CCOC(=O)N1C(C)CN(/[N+]([O-])=N/Oc2ccc([N+](=O)[O-])cc2[N+](=O)[O-])CC1C (configuration not stated)	nt	11µM*	?	?	nt
CCS(=O)(=O)C(C)(C)S(=O)(=O)CC	nt	8%	nt	-3%	nt
CSc1ccccc1C(=O)C1CCCN(Cc2ccccn2)C1 (configuration not stated)	8%	11µM*	19	-23%	-2%
COC(=O)C[C@]1(C(=O)OC)CN(C#N)N(c2ccc(Cl)cc2)C12c1ccccc1-c1ccccc12	-54%	5.6µM*	9	3.2µM*	1%
CC1CCCC(C)N1c1nnc(NC(=O)Cn2c(=O)oc3ccccc32)s1 (configuration not stated)	8%	?	-5	14µM*	-4%
Cc1nc(C(=O)O)nn1-c1ccc([N+](=O)[O-])cc1	15%	15%	-1	?	-11%
CN(C)c1ccc(N=O)cc1	nt	2.2µM*	nt	5.6µM*	nt
CCOc1cc2[nH]c(=S)n(CCCC(=O)N3CCC4(CC3)OCCO4)c(=O)c2cc1OCC	-26%	?	22	20µM*	3%
CC1=C(O)C(=O)[C@H]2O[C@@H]2C1=O	nt	2.8µM*	nt	8.9µM*	nt
Cc1ccc2c(c1)c(C1=c3ccccc3=NC1=O)c(O)n2C	-75%	7.1µM*	-2	3.5µM*	1%
CC[C@@]1(O)CC(O)c2c(cc3c(c2O)C(=O)c2c(O)ccc(O)c2C3=O)C1C(=O)OC (some centres not stated)	nt	?	nt	20%	nt
O=c1c2ccccc2[nH]c(=S)n1-c1cccnc1	-21%	14%	7	-6%	7%
Cc1ccc(-c2nc3c(=O)n(C)c(=O)nc-3n(C)n2)cc1	nt	nt	-95*	nt	nt
CN[C@H]1C[C@H]2O[C@@](C)([C@H]1OC)n1c3ccccc3c3c4c(c5c6ccccc6n2c5c31)C(=O)NC4	nt	?	nt	6.3µM*	nt
OC[C@@H]1[C@@H](O)[C@H](O)[C@H]2[C@@H](O)CCN21	nt	-14%	nt	-20%	nt
COC(=O)[C@@H]1[C@@H](C(=O)OC)C2(c3ccccc3-c3ccccc32)N(c2ccc(Cl)cc2)N1C#N	-56%	?	-18	4.5µM*	-3%
SMILES	a7 integrin act	RORgamma inh	Giardia killer	VP16 counter	ERG-DNA inh
CNC(=O)Oc1ccc(-c2cn3cc(Cl)ccc3n2)cc1	-17%	6.3µM*	-86*	?	4%
C=CCc1c(C)[nH]c(=S)c(C#N)c1C	6%	6.3µM*	-9	?	-2%
C/C(=N\NC(N)=S)C12CC3CC(CC(C3)C1)C2	-18%	1.8µM*	7	2.5µM*	nt
CN(CC(=O)O)C(=O)[C@H](Cc1ccccc1)NC(=O)[C@@H](CCCN=C(N)N)NC(=O)[C@@H](N)Cc1ccc(O)cc1	nt	23%	nt	-6%	nt
CN(C)P(=O)(NC(=O)c1cccn1C)N(C)C	155%	8%	12	12%	17%
CC(C)C[C@H](NC(=O)[C@H](Cc1ccccc1)NC(=O)CNC(=O)[C@@H](COC(C)(C)C)NC(=O)[C@@H](N)Cc1ccc(O)cc1)C(=O)N[C@H](C(=O)O)[C@@H](C)OC(C)(C)C	nt	12%	nt	-11%	nt
COc1cc(C(=O)NC(=S)N2C[C@H]3C[C@H](C2)c2cccc(=O)n2C3)cc(OC)c1OC	1%	-42%	10	-5%	-4%
COC(=O)C(O)C(O)(CCC(C)C)C(=O)OC1C(OC)=CC23CCCN2CCc2cc4c(cc2C13)OCO4 (configuration not stated)	nt	0.13µM*	nt	?	nt
CCCCOCC1CO1 (configuration not stated)	nt	1%	nt	7%	nt
O=C1CCN(C(=O)CCCn2c(=O)oc3ccccc32)CC1	7%	8%	-21	-5%	0%
O=[N+]([O-])c1cc(Cl)c(Cl)c(Cl)c1	nt	-6%	nt	-1%	nt
CCOCCOC(C)=O	nt	0%	nt	5%	nt
Cc1ccc(NC(=S)NC2CC3CCC(C2)N3Cc2ccco2)cc1C (configuration not stated)	-51%	14µM*	-3	-19%	nt
CC(=O)c1cn(CCCOc2ccccc2)c2ccccc12	15%	?	-3	6.3µM*	-4%
CC1OC(OC2C(O)CC(OC3C(O)CC(OC4CCC5(C)C(CCC6C5CCC5(C)C(C7=CC(=O)OC7)C(O)CC65O)C4)OC3C)OC2C)CC(O)C1O (configuration not stated)	10%	nt	2	nt	nt
COc1ccc(C[C@@H]2NC[C@H](O)[C@@H]2OC(C)=O)cc1	nt	0.32µM*	nt	0.04µM*	nt
CCCCc1ncc(CN2CCCC(C(=O)c3ccc(SC)cc3)C2)[nH]1 (configuration not stated)	-45%	11µM*	-13	-25%	-1%
O=C1CC2OCC=C3CN4CCC56c7ccccc7N1C5[C@H]2[C@H]3C[C@H]46 (some centres not stated) (tested in a mixture with another compound)	nt	1%	nt	-4%	nt
N#CC(C#N)=Cc1ccc(O)c(O)c1	nt	16µM*	2	14µM*!	-2%
COc1ccc(CN2C(=O)NC(=O)/C(=C/c3cc(OC)c(OC)c(OC)c3)C2=O)cc1	5%	-3%	-17	-10%	16%
O=C(CS(=O)C(c1ccccc1)c1ccccc1)NO (configuration not stated)	nt	15%	nt	7%	nt
O=C1CCN(C(=O)CNC(=O)Cc2ccccc2)CC1	16%	-1%	14	-15%	-4%
Cc1ccc(Cl)c(O)c1	nt	-2%[10 µM]	nt	-6%	nt

Bioassay records: PubChem BioAssay, National Center for Advancing Translational Sciences (NCATS)
